Screening data from PubChem BioAssay.
HCV inhibitor = HCV inhibition | Potency, µM (top dose mostly 41.8 µM), hits mostly inhibitors | Huh7.5.1 HCVcc-Cre infection, luciferase reporter, 44 h | 340,000 compounds, 3.4% hits
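Seed cells (1,000/well) for 4 h; treat with compound and infect with HCVcc-Cre, moi about 0.5. Incubate 44 h, then detect luciferase activity.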
VACV Venus inh = vaccinia inhibition (Venus reporter). Vaccinia virus Venus reporter expression, fluorescence. Potency, µM (titrated, usually from 36.5 µM), most hits filed as inhibitors. 330,000 compounds, 0.46% hits; calls by dose curve; tested in A549 cells; further: nearly all actives have a fitted effect of over 30% in size
FMDV inh = antivirals against foot and mouth disease virus. FMDV antiviral cell-based qHTS. Potency, µM (top dose mostly 57.9 µM), most hits filed as inhibitors. 410,000 compounds, 1.2% hits. AID 1159524; calls by dose curve; tested in HEK293T cells; further: read-out not given here; nearly all actives have a fitted effect of over 45% in size
Giardia FBPA inh = Giardia lamblia aldolase inhibition. 290,000 compounds, 0.71% hits. purified Giardia FBPA. A8B2U2. Potency, µM (titrated, usually from 59.6 µM), actives largely listed as inhibitors; further: nearly all actives have a fitted effect of over 55% in size
Target sequence (A8B2U2 whole entry, looked up): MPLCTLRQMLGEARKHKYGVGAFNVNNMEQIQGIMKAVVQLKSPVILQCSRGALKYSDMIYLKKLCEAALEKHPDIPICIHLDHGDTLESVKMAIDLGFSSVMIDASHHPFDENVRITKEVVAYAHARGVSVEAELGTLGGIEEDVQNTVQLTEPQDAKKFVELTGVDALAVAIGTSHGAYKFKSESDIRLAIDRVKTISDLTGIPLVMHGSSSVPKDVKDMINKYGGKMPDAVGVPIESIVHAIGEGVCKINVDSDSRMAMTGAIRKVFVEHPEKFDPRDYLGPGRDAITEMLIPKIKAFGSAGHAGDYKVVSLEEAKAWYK
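Giardia FBPA (40 nM reagent) was preincubated 10 min at RT with compound (up to 57.5 uM final), then substrate plus GAPDH/TPI/NAD/arsenate coupling system with diaphorase/resazurin was added; resorufin fluorescence (525/598 nm) was read after 20 min.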
HCMV antiviral = human cytomegalovirus inhibition | HFF cells, HCMV-luciferase reporter, 72 h; hits give low values | activity change, negative = inhibition, % at 57.5 µM | 410,000 compounds, 4.5% hits | AID 1259415; in the data active means activity change below about -60%; inconclusive means no clear call, values can overlap the other calls; inactive means above about -39%
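Compounds were evaluated in HFFs infected with an HCMV luciferase reporter virus (MOI 1 PFU/cell). Luciferase in lysates collected 72 h post infection served as the replication measure.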
VACV mCherry inh = vaccinia inhibition (mCherry reporter); Vaccinia virus mCherry reporter infection, fluorescence; Potency, µM (series often up to 36.5 µM), usual class: inhibitors; AID 720579; 310,000 compounds, 0.63% hits; calls by dose curve; tested in A549 cells; further: nearly all actives have a fitted effect of over 35% in size
Of the large screens only hits and unclear results are named; the others gave an inactive call. In the library only some 7.5% were active in any assay of this set; here they are far more common. Unless noted, the call rests on the fitted dose curve; in most records, active means well fitted curve in the direction sought with a large enough effect; inconclusive means small, poorly fitted or top-dose-only effect, or another doubt; inactive means no such curve, though single readings can be large; an effect the other way counts as inactive or inconclusive.

C=CCOCCN1C(=O)C2C(c3ccccc3)C=CC(c3ccccc3)C2C1=O (stereo not drawn)	FMDV inh inconclusive, VACV mCherry inh inconclusive
CCOc1ccccc1NC(=O)c1cccc(NC(=O)c2ccco2)c1	HCV inhibitor 3.16µM, VACV Venus inh inconclusive, FMDV inh inconclusive, HCMV antiviral inconclusive (no result: VACV mCherry inh)
O=C(Cc1ccc(-n2c(=O)c3sccc3n(CC(=O)Nc3ccccc3)c2=O)cc1)NCc1ccco1	none
COc1ccc(C2=Nn3c(nnc3-c3cccc(OC)c3)SC2)cc1	none (no result: HCV inhibitor, VACV Venus inh, FMDV inh, HCMV antiviral, VACV mCherry inh)
Cc1ccc(C)c(N2CCN(C(=O)C3CCN(c4nc(-c5ccc(C(C)C)cc5)no4)CC3)CC2)c1	FMDV inh inconclusive, HCMV antiviral -63 (no result: HCV inhibitor, Giardia FBPA inh)
Cc1ccc(S(=O)(=O)N2CCN(C(=O)c3c(C)nn(-c4ccccc4)c3Cl)CC2)cc1	HCV inhibitor inconclusive, HCMV antiviral -75 (no result: FMDV inh)
CCNc1nc2c(c(=O)n(C)c(=O)n2C)n1Cc1ccc(Cl)cc1	HCV inhibitor 3.55µM, HCMV antiviral -65.6
O=C(Nc1ccc(Cl)c(Cl)c1)C1C2C=CC3(O2)C1C(=O)N(CCN1CCCCC1)C3C(=O)NC1CCCCC1 (stereo not drawn)	HCV inhibitor inconclusive
CC1=CC2=NC(=O)CC(C)(C(=O)N(CC(=O)NC3CCCC3)c3ccccc3F)N2C=C1 (stereo not drawn)	none
CCCCNc1oc(-c2cccs2)nc1S(=O)(=O)c1ccccc1	HCV inhibitor 10µM, HCMV antiviral inconclusive (no result: VACV Venus inh, VACV mCherry inh)
NC(=S)NN=C1CCCCCCCCC1	VACV Venus inh inconclusive, VACV mCherry inh 20µM (no result: Giardia FBPA inh)
Cc1c(Cl)cccc1NC(=O)CCCCCN1C(=O)CCC1=O	none (no result: VACV mCherry inh)
Cc1ccc(CNc2ncnc3sc(C(=O)N4CCC[C@H]4C(N)=O)c(C)c23)o1	none (no result: HCV inhibitor, Giardia FBPA inh, HCMV antiviral)
COC(=O)c1ccc(NC(=O)CSCc2ccccc2)cc1	none (no result: HCMV antiviral, VACV mCherry inh)
Oc1ccccc1N=N/C(=N/Nc1ccccc1O)c1ccccc1	VACV mCherry inh inconclusive (no result: Giardia FBPA inh)
Cc1cccc(Cc2nnc(CCC(=O)N(C)C3CCOC3)o2)c1 (stereo not drawn)	HCMV antiviral -70
Cc1ccc(F)cc1NC(=S)NCCc1ccccc1	HCV inhibitor 10µM
O=C(CCSCc1cnn(-c2ccccc2)c1-n1cccc1)NCc1ccccc1F	none (no result: HCV inhibitor, Giardia FBPA inh)
Oc1nc(Nc2ccc(F)cc2)sc1/C=C1\C=Nc2ccccc21	HCV inhibitor inconclusive, HCMV antiviral inconclusive
CCN(CC)S(=O)(=O)c1ccc(N2C(=O)CC2(/C=C/c2ccccc2)C(=O)NC2CCCC2)cc1 (stereo not drawn)	none
O=C(CCN1C(=O)C2CCCCC2C1=O)Nc1nc(-c2ccc(F)c(F)c2)cs1 (stereo not drawn)	HCV inhibitor inconclusive, FMDV inh inconclusive
COc1ccc(-c2c([C@H]3[C@H]4C=CC[C@@H](C)[C@@H]4C(=O)N3Cc3ccccc3)ccc3ccccc23)cc1	HCV inhibitor 7.1µM, VACV Venus inh inconclusive, FMDV inh inconclusive, HCMV antiviral inconclusive, VACV mCherry inh inconclusive
NNC(=O)C1C(O)CCC2CN3CCc4c([nH]c5ccccc45)C3CC21 (stereo not drawn)	HCMV antiviral -100 (no result: Giardia FBPA inh)
O=C(Nc1ccccc1)N1c2ccccc2SC1c1ccco1 (stereo not drawn)	none (no result: HCV inhibitor, VACV Venus inh, FMDV inh, Giardia FBPA inh, VACV mCherry inh)
CCOC(=O)[C@]12Cc3c(cc(OC)c(OC)c3OC)[C@H]1N(Cc1ccccc1)C(=O)c1cc(F)c(F)cc12	HCMV antiviral -61 (no result: HCV inhibitor, Giardia FBPA inh)
Cc1ccc(CNC(=O)CC2Oc3ccccc3NC2=O)cc1 (stereo not drawn)	none (no result: HCV inhibitor, Giardia FBPA inh)
CC[n+]1c(C)cc2c(sc3ccccc32)c1C	HCV inhibitor inconclusive, HCMV antiviral -101 (no result: VACV Venus inh, VACV mCherry inh)
COc1cc(CC(=O)OCC(=O)c2ccc3c(c2)OCCO3)cc(OC)c1OC	HCV inhibitor inconclusive, VACV Venus inh inconclusive, HCMV antiviral -71.3, VACV mCherry inh inconclusive
CSc1ccccc1NC(=O)COc1ccc(Cl)cc1C	HCV inhibitor inconclusive
CC(=O)Oc1ccc(C(=C2CCCCC2)c2ccc(OC(C)=O)cc2)cc1	none (no result: HCV inhibitor, VACV Venus inh, FMDV inh, HCMV antiviral, VACV mCherry inh)
COc1cc(OC)c2c(-c3cccc(-c4cccc(C)c4)c3)cc(=O)oc2c1	HCV inhibitor 4.5µM, VACV Venus inh inconclusive, FMDV inh inconclusive
COc1cc2nc(CN3CC=C(c4ccccc4)CC3)[nH]c(=O)c2cc1OC	HCV inhibitor 3.5µM, VACV Venus inh inconclusive, HCMV antiviral -99, VACV mCherry inh 5.6µM (no result: Giardia FBPA inh)
CN(CC(=O)NCC1CCCCC1)S(=O)(=O)c1ccc(F)cc1	HCMV antiviral -63
